Among all 290,000 compounds or so, about 11,000 (3.8%) were called active.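 Rule for the calls: active = mean replicate inhibition above about 79%, with every replicate also reaching it (limit read from the data); inconclusive = only one of the two criteria met; inactive = mean below limit and not every replicate reaching it.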 The sample as a whole holds a higher share of actives than the screen did.
The compounds below were run against FAD-linked sulfhydryl oxidase ALR (Homo sapiens) (UniProt P55789) (assay: ALR-catalysed DTT oxidation blockers – biochemical, H2O2 detection, HRP-luminol luminescence, single point, primary screen (AID 485317)). Settings: purified ALR, stronger effect = higher value, concentration not given here.
Chain of FAD-linked sulfhydryl oxidase ALR (Homo sapiens) (P55789 whole entry, looked up): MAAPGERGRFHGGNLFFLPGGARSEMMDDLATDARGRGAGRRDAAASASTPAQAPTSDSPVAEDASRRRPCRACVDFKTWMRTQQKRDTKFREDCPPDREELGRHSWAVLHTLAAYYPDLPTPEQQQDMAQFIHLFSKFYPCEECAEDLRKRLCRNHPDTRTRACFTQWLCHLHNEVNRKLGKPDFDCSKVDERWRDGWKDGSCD

inhibition, active:
O=C(CN1CCN(c2ccc(Cl)cc2)CC1)N1CCCC1 97.8%
Cc1ccc(Nc2c3c(nc4ccccc24)CCC3)cc1 98.4%
O=C(CCc1[nH]c2ccccc2c1Sc1ccccc1)N(CCO)CCO 99%
CC1=NN(C(=O)c2ccc(Br)cc2)C(O)(c2ccccc2)C1 (stereo not drawn) 82.1%
C/C(CC(=O)Nc1ccc(Cl)cc1)=N\NC(=O)C(=O)NCCO 96.1%
COc1ccc(NC(=O)/C(C#N)=C\c2cc(OC)c(OCc3ccc(C(=O)O)cc3)cc2Br)cc1 98%
CCCCN1C(N)=NC[C@@H]1CC1CCCCC1 98.3%
CCN(CC)c1ccc2oc(=O)c(C)nc2c1 96.5%
COc1cc(/C=C2\CCCc3c2nc2ccccc2c3C(=O)O)cc(Cl)c1O 98.2%
Cc1ccc(N/N=C2\COC(C)(C)CC2=O)cc1 98.6%
COc1cc(N/C=C2\CC(=O)NC(C)=C2C#N)cc(OC)c1OC 97.1%
Cc1ccnc(N2CCCC(C(=O)Nc3cc(F)ccc3C)C2)n1 (stereo not drawn) 87.3%

inhibition, inactive:
O=c1oc2ccccc2cc1-c1csc(Nc2ccc(O)cc2)n1 32.6%
COc1ccccc1-c1sc2ccccc2c1C#CC1(O)CCCCC1 -3.52%
CN(CC(=O)Nc1c(Cl)cccc1Cl)C(=O)CC1OC(=O)c2ccccc21 (stereo not drawn) 1.28%
COc1ccc(C(=O)COC(=O)c2c(C)noc2C)cc1Cl 1.08%
CCOc1ccc(/C=C/C(=O)OCC(=O)c2ccccc2OC)cc1OC 1.49%
COc1ccc(C(=O)OCC(=O)c2cc(C)n(CC3CCCO3)c2C)cc1[N+](=O)[O-] (stereo not drawn) -3.78%
COc1ccc(-c2nnc(SCC(=O)Nc3cccnc3Cl)n2C)cc1 -3.14%
CSc1ncc(Cl)c(C(=O)Nc2cc(C)ccc2C)n1 -2.22%
Cn1c(SCC(=O)N2CCCCC2)nc2c(c1=O)SCC2 -0.76%
CS(=O)(=O)N(CC(=O)N1CCc2ccccc2C1)c1ccc(Br)cc1 -3.9%
COc1ccc(C(=O)N(Cc2ccccc2)c2ccc(C)cc2)cc1S(=O)(=O)N1CCOCC1 18.8%
COc1ccccc1C(=O)NC(=O)COC(=O)c1ccco1 -0.0405%
Cc1ccc(S(=O)(=O)N2CCN(C(=O)c3ccccc3-c3nc4ccccc4s3)CC2)c(C)c1 -15.3%
Cc1ccc(NC(=O)N2CCC(c3nc4c(nnn4Cc4c(F)cccc4Cl)c(=O)[nH]3)CC2)cc1 -5.17%
COc1ccc(C(O)(C2CCCCC2)C(CN2CCCC2)c2ccccc2)cc1 (stereo not drawn) -2.71%
Cc1ccc2nc(N3C(=O)C(O)=C(C(=O)c4ccco4)C3c3cccc(O)c3)sc2c1 (stereo not drawn) 71.5%
Cc1ccc(CSCC(=O)N(C)CC(=O)Nc2cccc(F)c2)cc1 -16.3%
N#Cc1cccc(OC(=O)c2ccc3c(=O)n4c(nc3c2)CCC4)c1 43.5%
COCCN(CCOC)S(=O)(=O)NC[C@H]1O[C@@H](n2cnc3c(N)ncnc32)[C@H](O)[C@@H]1O 2.26%
O=C(COC(=O)c1cc(=O)[nH]c2ccccc12)NCc1cccc(Cl)c1 1.99%
Cc1cc(O)c(Sc2ccccc2)c(=O)o1 -17.8%
COc1ccccc1CSc1ncc(-c2ccc([N+](=O)[O-])cc2)[nH]1 -12.3%
CCOC(=O)c1c(C)oc2cc(Sc3ccccc3)c(O)c(O)c12 -12.1%
CCCCN(C(=O)CCNC(=O)NC12CC3CC(CC(C3)C1)C2)c1c(N)n(CCCC)c(=O)[nH]c1=O -9.44%
CCN(c1ccccc1)S(=O)(=O)c1cccc(C(=O)NCc2ccccc2CN2CCOCC2)c1 -5.99%
COc1cccc(/C=C/C(=O)OCC(=O)N2CCN(c3ccccc3)CC2)c1 27.8%
Cc1cc(C)c(C)c(S(=O)(=O)N2CCN(C(=O)c3ccc4c(=O)n5c(nc4c3)CCC5)CC2)c1C -2.44%
COc1ccc(Cl)cc1NC(=O)CN(C)C(=O)c1cc(-c2cccs2)nn1-c1ccccc1 21.6%
COc1ccc(Br)cc1/C=N/NC(=O)c1cccc(S(=O)(=O)N2CCOCC2)c1 -1.11%
O=C(NCCCN1CCOCC1)c1ccccc1NS(=O)(=O)c1ccc(Br)cc1 -9.12%
COC(=O)c1[nH]c2ccccc2c1NC(=O)CN1CCCc2ccccc21 -3.93%
CCc1sc(C(=O)N2CCN(CC(=O)Nc3cccc(F)c3)CC2)cc1C -6.06%
N#CCc1c(C#N)c(N)nc(N2CCCC2)c1C#N 6.64%
Cc1ccc(CSCC(=O)N(C)CC(=O)Nc2ccc(C)cc2)cc1 -0.0315%
C(=N/Nc1cc(N2CCOCC2)nc(N2CCOCC2)n1)/c1ccccc1 34.6%
COc1cc(C(=O)Nc2ncccc2C)ccc1OCC(=O)N1CCOCC1 -1.3%
COc1ccc(S(=O)(=O)N2CCCCCC2)cc1C(=O)N(C)Cc1cccc(OC)c1OC -1.21%
CCOc1ccc(C(=O)CCC(=O)NC2=NCCS2)cc1 2.64%
CC1CCCCC1NC(=O)CSc1nnc(-c2ccncc2)n1CCCN(C)C (stereo not drawn) -3.25%
O=C1C=CN2CCCC2CC1 (stereo not drawn) -8.59%
COc1ccc(NC(=O)CCN2CCCC2)c(OC)c1 -4.61%
CC(C)NC(=O)c1ccc(Cl)cc1Cl -6.81%
C=C(C)COc1ccc(-c2n[nH]c(C)c2-c2ccccc2OC)c(O)c1 -0.153%
CCn1c(CNC(=O)c2ccc(OC)c(OC)c2)nnc1SCC(=O)Nc1ccccc1 -2.46%
COc1ccc(S(=O)(=O)N(C)C[C@@H]2Oc3ccc(NS(=O)(=O)c4cn(C)cn4)cc3C(=O)N([C@@H](C)CO)C[C@@H]2C)cc1 0.531%
CCCCn1c(N)c(N(CCOC)C(=O)c2cccc(S(=O)(=O)N(C)c3ccccc3)c2)c(=O)[nH]c1=O -2.15%
O=C(COc1ccccc1)Nc1cc2c3c(c1)CC(=O)N3CCC2 -6.99%
O=C(NCC1(N2CCCCC2)CCCCC1)c1ccc(NS(=O)(=O)c2ccc(F)cc2)cc1 7.5%
CC(OC(=O)CCCOc1ccccc1)C(=O)Nc1ccc(Cl)cn1 (stereo not drawn) -0.655%
CC1=NN(C(=O)c2ccccc2Br)C(O)(c2cccnc2)C1 (stereo not drawn) -2.8%
O=C(N[C@@H](Cc1ccccc1)C(=O)OCc1ccccc1)c1nc[nH]c1C(=O)NC1CCNCC1 63.1%

Reference: PubChem BioAssay AID485317 (Broad Institute, 2010)
